# PubChem BioAssay (NCI)
# Compounds without any hit were thinned out: in the full panel of roughly 83,000, 20% have a hit.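 Percent growth is the endpoint: 0 to 100 indicates growth inhibition (40 means 60% inhibition), 0 means no net growth, and negative values indicate cell death.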 Unmarked numbers belong to inactive results. Activity calls are given as the source filed them. The calls were made as follows: active = growth percent below 10; inactive = the rest.
# Assays:
# Test in all cases: NCI-60 one-dose screen, 48 h (100 = growth as untreated, 0 = no growth, -100 = all killed)
# Details in all cases: 10 µM
# [1] = tested on: SR leukemia
# [2] = tested on: RPMI-8226 leukemia
# [3] = tested on: OVCAR-8 ovarian
# [4] = tested on: OVCAR-5 ovarian
# [5] = tested on: OVCAR-4 ovarian
# [6] = tested on: SK-OV-3 ovarian
# [7] = tested on: IGROV1 ovarian
# [8] = tested on: OVCAR-3 ovarian
# [9] = tested on: HS 578T breast
# [10] = tested on: NCI/ADR-RES ovarian
# [11] = tested on: T-47D breast
# [12] = tested on: BT-549 breast
# [13] = tested on: MDA-MB-435 melanoma
# [14] = tested on: SW-620 colon
# [15] = tested on: MCF7 breast
# [16] = tested on: KM12 colon
# [17] = tested on: HCC-2998 colon
# [18] = tested on: HCT-116 colon
SMILES,growth [1],growth [2],growth [3],growth [4],growth [5],growth [6],growth [7],growth [8],growth [9],growth [10] [%],growth [11],growth [12],growth [13],growth [14],growth [15],growth [16],growth [17],growth [18]
O=C(N/N=C/c1ccccc1O)c1ccccc1,16.9%,-30.3% (active),21.7%,47%,21.4%,40.3%,22.1%,10.9%,82.9%,13.4,25.5%,60.4%,56.7%,42.2%,3.31% (active),35.4%,,
COC(=O)c1cnc2c(c1)Oc1ccccc1-c1ccnn1-2,85%,95%,91.9%,108%,103%,95.4%,95.7%,114%,93.7%,105,84.4%,102%,99.5%,99.4%,96.3%,109%,99.7%,
Fc1ccc(-c2cc(C(Cl)Cl)no2)cc1,106%,96.1%,109%,101%,92.2%,112%,106%,98.2%,93%,108,110%,,97.3%,92.1%,88.7%,94.4%,107%,90.3%
Clc1ccc(-c2nc(-c3cccs3)cn3ccnc23)cc1,59.5%,64.7%,81%,108%,64.6%,50.2%,60.9%,72.6%,87%,55.5,16.3%,,23.2%,57.3%,19.1%,50.5%,47.8%,68%
CCC(CCNc1cc(OC)cc2cccnc12)CN1C(=O)c2ccccc2C1=O (configuration not stated),109%,95.1%,109%,111%,16.9%,95.7%,113%,106%,177%,89.9,32.7%,,107%,135%,31.1%,99%,105%,99.5%
C[C@]12CC[C@H]3[C@@H](CCC4=CC(=O)CC[C@@]43C)[C@@H]1CC[C@@H]2c1csc(N)n1,26.4%,19.1%,46.5%,99.8%,23.1%,89.1%,87.3%,63%,104%,32.1,24.8%,34.2%,55.5%,56.9%,26%,50.8%,45.8%,
Fc1cc(-c2ncc(-c3cc(F)c(F)c(F)c3)c(NC3CCCCCC3)n2)cc(F)c1F,95.9%,96.3%,102%,110%,89.1%,115%,110%,110%,102%,106,102%,103%,96.8%,96.9%,90.8%,101%,127%,
O=[N+]([O-])c1ccc2c(c1)Cc1cc(I)ccc1-2,92.4%,98.4%,118%,97%,117%,123%,104%,110%,101%,104,105%,94.2%,98.1%,,85%,105%,103%,96.2%
COc1ccc(-c2cc(/C=C/C(=O)c3ccc(N)cc3)[nH]n2)cc1OC,10.3%,-12.6% (active),15.2%,45%,24.4%,39%,29.1%,5.89% (active),1.16% (active),78.6,50.3%,55.4%,46.8%,10.2%,14.9%,5.98% (active),38.8%,
CCOC(=O)C(CCC1=NC(C)(C)CC(C)O1)C(=O)OCC (configuration not stated),68.6%,111%,85.5%,62.5%,90.6%,101%,96.2%,107%,95.3%,83,102%,88.9%,104%,56.7%,72.8%,94.4%,98.8%,
CCCCCCCCCCCCCCCCn1cc[n+](C)c1,15.2%,15.8%,-53.7% (active),-67.5% (active),-54.8% (active),-33.8% (active),-67.1% (active),-24.8% (active),-48.4% (active),37.1,-0.127% (active),-65.2% (active),-55.8% (active),-66.7% (active),-79.9% (active),-83.9% (active),-94.4% (active),
CCCCCCCCCCCCCCCCCBr,92.7%,102%,106%,100%,111%,100%,103%,114%,91.9%,104,95.6%,112%,99.6%,107%,101%,113%,96.2%,
COc1ccc(C(=O)c2sc3nc(-c4cccs4)ccc3c2N)cc1OC,14.5%,43.4%,53%,82.2%,61.2%,70.9%,63.3%,45.1%,50.4%,37.8,25.3%,48.9%,5.62% (active),45.4%,24.7%,38.1%,82%,
CC1(C)CC(=O)c2c(nc3ccc(Cl)cc3c2-c2ccccc2)C1,69.5%,27.5%,94.6%,89.9%,98.8%,94.3%,75.5%,108%,158%,81.9,85.7%,85.8%,84.5%,159%,86.3%,94%,,
COc1cc(C2C=C(c3ccc(Cl)c(Cl)c3)N=C3SC(C)=CN32)cc(OC)c1OC (configuration not stated),-11.9% (active),-16.1% (active),73.1%,93.2%,67.8%,107%,85.6%,79.8%,100%,81.3,51.1%,58.7%,46.6%,50.6%,24.6%,65.1%,90.7%,
O=C(N/N=C\c1cc(Cl)ccc1O)c1ccncc1,26.8%,52.7%,44.5%,83.9%,31.4%,59.4%,33%,19.1%,125%,26.8,30.1%,,89.4%,64.7%,14.6%,53.6%,45.2%,24.6%
C#CCNCCN1C(=O)c2ccc3c4c(ccc(c24)C1=O)C(=O)N(CCNCC#C)C3=O,13.9%,45.3%,32%,68.2%,-34.7% (active),70.3%,36.9%,5.29% (active),64%,45.1,54.8%,,-35.8% (active),26.9%,14.9%,30.9%,13.2%,-10.7% (active)
CCCc1ccnc(NS(=O)(=O)c2ccc(N)cc2)n1,72.2%,41.4%,75.2%,117%,54.7%,95.9%,96.4%,73.5%,82%,112,64%,,77.9%,99.5%,49.2%,74.9%,86.9%,
O=C(Nc1cccc(C(F)(F)F)c1)C(Cl)Cl,94.3%,98.5%,98.7%,105%,110%,103%,92.5%,107%,107%,104,87.9%,102%,103%,104%,90.2%,94.8%,105%,

SMILES,growth [1],growth [2],growth [3],growth [4],growth [5],growth [6],growth [7],growth [8],growth [9],growth [10] [%],growth [11],growth [12],growth [13],growth [14],growth [15],growth [16],growth [17],growth [18]
CC(=O)Nc1nc(C)c(C(=O)NNC=O)s1,105%,118%,102%,108%,118%,141%,13%,98.6%,77%,104,127%,,107%,101%,92.4%,105%,79.4%,121%
CC(C)c1ncc(CO)n1Cc1c(Cl)cccc1Cl,97.4%,97.6%,105%,106%,116%,99.5%,100%,105%,104%,110,73.8%,104%,102%,100%,99.5%,101%,109%,
O=C1/C(=C/c2cccs2)CCC/C1=C\c1cccs1,78.1%,57.5%,93.2%,79.5%,77.9%,101%,98.8%,107%,95.7%,88.7,17.8%,110%,81.3%,,21.4%,65.6%,89.1%,80.2%
CCOC(=O)[C@@H]1[C@H](c2ccccc2)[C@H]([N+](=O)[O-])[C@H](c2cn(-c3ccccc3)nc2C)N1Cc1ccccc1,46.9%,50%,71.4%,106%,77.5%,84.3%,99.9%,82.8%,90.5%,71.6,44%,,92.3%,73.1%,67.6%,88%,94%,37.5%
COc1cc(-c2c(C#N)c(N)n3c(nc4ccccc43)c2C#N)cc(Br)c1OC,-1.43% (active),35.8%,36.4%,68.9%,-2.8% (active),49.3%,83.5%,-36.6% (active),19.7%,78.1,65.8%,65.1%,62.8%,41.4%,24.6%,21.1%,89.5%,
O=C(Nc1ccc(Oc2ccc(Nc3nc4ccccc4s3)cc2)cc1)Nc1ccc(Cl)c(Cl)c1,8.33% (active),22.2%,32.6%,70.5%,24.9%,69%,39.4%,22.8%,61.9%,25.3,13.9%,59.5%,25.4%,33.6%,29.3%,20.7%,29.4%,
CC(=O)Nc1nc(C)c(C(=O)N/N=C/c2cccn2C)s1,107%,110%,101%,110%,108%,141%,-1.21% (active),105%,72.5%,96,121%,,104%,102%,87.5%,,70.8%,111%
Cc1cnc(C=O)c2cccc([N+](=O)[O-])c12,16.5%,68.1%,87.3%,95%,82.1%,99.6%,95.9%,101%,94.9%,,82.3%,88.5%,106%,47.4%,75.8%,99.2%,101%,17.5%
O=[N+]([O-])c1ccc(-c2nc(Cl)c3c(n2)CCCC3)o1,44.7%,85.3%,85%,103%,89.6%,108%,89.3%,108%,86.8%,,89.9%,83.1%,87.6%,56.8%,46.9%,96.5%,92.4%,55.2%
O=C(O)CNS(=O)(=O)c1ccc(OCCOc2ccc(S(=O)(=O)NCC(=O)O)cc2)cc1,103%,109%,102%,104%,115%,103%,106%,103%,,103,93.5%,105%,113%,103%,98.6%,99.5%,98.1%,103%
COc1cc(C(c2c[nH]c3ccccc23)N2CCCC2)ccc1OCc1ccccc1 (configuration not stated),34.9%,32.3%,80.4%,97.1%,91.8%,89.5%,48.1%,75.5%,,76.5,81.5%,-2.45% (active),96.8%,98.9%,83.4%,92.2%,96.2%,69%
COc1cc(C(=O)n2nc(N)c3c(C)cc(C)nc32)cc(OC)c1OC,13%,59.6%,84.4%,118%,92.8%,92.3%,,69.3%,83.2%,60.8,98.5%,79.7%,-12.7% (active),31.5%,45.3%,,95.6%,70.2%
CC(C)=C1CCC(C)C/C1=N\N=C(N)N (configuration not stated),105%,96.7%,104%,110%,107%,106%,98.6%,113%,,101,97.4%,107%,101%,103%,92.4%,107%,109%,102%
CCCn1c(=O)c2c(nc(-c3cccc(OCCCCl)c3)n2C)n(CCC)c1=O,59.6%,83.9%,33.9%,73.1%,0.205% (active),7.41% (active),30.2%,21.7%,,35.9,15.8%,67.9%,82.5%,76.6%,84.6%,76.2%,69.7%,36.4%
Cn1c([N+](=O)[O-])cnc1C=C1C(=O)c2ccccc2C1=O,7.25% (active),40.6%,7.11% (active),61.3%,56.8%,54%,13.8%,38.1%,,44.5,65.4%,25%,11.8%,29%,37.8%,68.3%,88.2%,20.7%
CNC(=O)c1cc(Oc2ccc(NC(=O)Nc3ccc(Cl)c(C(C)(C)C)c3)c(F)c2)ccn1,43.4%,34.2%,44.9%,82.6%,33.1%,66.6%,,40.5%,64%,40.2,20.5%,47.2%,29.9%,69.2%,16%,,44.2%,19.7%
C[C@@H]1N=C(c2ccc(Br)cc2)Nc2nc3ccccn3c2C1=O,30%,94%,72.5%,82.4%,77.5%,72%,43.1%,17.3%,,39.4,67.2%,49.3%,-13% (active),38%,20.9%,29.6%,69%,
Cc1ccc(C)c2c1sc1nc3n[nH]c(N)c3c(=N)n12,97.6%,93.2%,97.9%,106%,101%,127%,127%,114%,,110,94.1%,114%,105%,107%,103%,104%,109%,101%
